The values below come from PubChem BioAssay (NCATS).

Structures are written as SMILES.

One assay is described as follows: qHTS profiling of the MIPE4 collection as inhibitors of Plasmodium falciparum (3D7) proliferation (AID 743344).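 Also: scaled between DMSO vehicle wells and 0.29 µM artemisinin as full inhibition.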 Particulars: P. falciparum 3D7 in erythrocytes, SYBR Green DNA fluorescence, 72 h; at 28.5 µM. In outline: (§1)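 Erythrocytes infected with P. falciparum (0.3% parasitemia, 2.5% hematocrit) incubated with compounds 72 h at 37 C, 5% CO2. Lysis with saponin/Triton buffer containing SYBR Green I, overnight at room temperature in the dark; DNA fluorescence (485/535 nm) normalised to 0.29 uM artemisinin and DMSO.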
Background: qHTS replaces the single test concentration by a dilution series.
Take `Cc1cc(C(C)(C)C)cc(C)c1CC1=NCCN1`: the parasite growth, % of DMSO control amounted to 58.8%. The same measure, in the same setting: the same measure for `C=CCc1cc(OC)c(O)c(C(=O)NCCO)c1`: 114%; for `CCCS(=O)c1ccc2nc(NC(=O)OC)[nH]c2c1` (configuration not stated): 81.1%.

For `NC(=O)Cc1cccc(C(=O)c2ccccc2)c1N`, the parasite growth, % of DMSO control is 102%.

The next assay is described as follows: qHTS profiling of the MIPE4 collection as inhibitors of Plasmodium falciparum (DD2) proliferation (AID 743345). Particulars: P. falciparum Dd2 in erythrocytes, SYBR Green DNA, 72 h; at 28.5 µM. A digest of the protocol:
as §1
In turn, `Cc1cc(C(C)(C)C)cc(C)c1CC1=NCCN1` gave a parasite growth remaining, % of DMSO control (lower = more inhibition) of 38.8%. In turn, `C=CCc1cc(OC)c(O)c(C(=O)NCCO)c1` showed a parasite growth remaining, % of DMSO control (lower = more inhibition) of 40.8%. As to `CCCS(=O)c1ccc2nc(NC(=O)OC)[nH]c2c1` (configuration not stated), the parasite growth remaining, % of DMSO control (lower = more inhibition) came to 99.7%.
